# The sample as a whole holds a higher share of hits than the screen did.
# G9a inh: inhibitors of human histone lysine methyltransferase G9a; AID 504332; Potency, µM (doses to about 102 µM), for inactives: at the top dose activity, negative = inhibition, usual class: inhibitors; 350,000 tested, 8.8% active; G9a H3K9 monomethylation, AlphaScreen, 2 h; Q96KQ7; note: % is set by controls: 0 for no effect and ±100 for the full control effect; nearly all actives have a fitted effect of over 75% in size
#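 Methyltransferase reactions run at room temperature for 2 h (20 nM enzyme, 500 nM biotin-H3K9 peptide, 20 uM SAM) after a 15 min compound preincubation; product detected by AlphaScreen beads and anti-H3K9me1 antibody.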
# 12-LOX inh: blocks human arachidonate 12S-lipoxygenase; purified 12hLO, xylenol orange hydroperoxide absorbance; Potency, µM (top dose mostly 108 µM), for inactives: at the highest dose activity change, negative = inhibition, actives largely listed as inhibitors; 580,000 tested, 1.1% active; AID 1671190; note: % is set by controls: 0 for no effect and ±100 for the full control effect
# Target sequence (P18054 whole entry, looked up): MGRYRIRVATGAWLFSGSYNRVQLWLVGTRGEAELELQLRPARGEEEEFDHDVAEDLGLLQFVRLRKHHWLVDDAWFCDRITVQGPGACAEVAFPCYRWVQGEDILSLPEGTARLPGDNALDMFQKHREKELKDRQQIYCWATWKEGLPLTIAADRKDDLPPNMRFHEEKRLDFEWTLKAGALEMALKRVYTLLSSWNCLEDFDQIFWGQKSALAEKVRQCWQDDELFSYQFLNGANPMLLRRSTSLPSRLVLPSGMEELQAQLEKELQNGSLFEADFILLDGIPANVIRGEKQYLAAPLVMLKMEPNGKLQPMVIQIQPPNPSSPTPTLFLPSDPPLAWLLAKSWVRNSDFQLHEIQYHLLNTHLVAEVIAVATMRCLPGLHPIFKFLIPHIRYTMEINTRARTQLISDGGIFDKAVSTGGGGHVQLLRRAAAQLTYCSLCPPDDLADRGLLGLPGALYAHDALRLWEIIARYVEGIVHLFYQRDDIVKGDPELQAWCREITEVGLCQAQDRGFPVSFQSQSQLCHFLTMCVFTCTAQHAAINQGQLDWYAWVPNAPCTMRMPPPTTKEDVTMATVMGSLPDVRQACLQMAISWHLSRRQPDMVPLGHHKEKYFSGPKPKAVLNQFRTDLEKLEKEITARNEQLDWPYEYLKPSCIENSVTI
#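 Purified human 12hLO at 150 nM in 25 mM Hepes, 0.01% Triton X-100, pH 7.0, preincubated 15 min at room temperature with compound. Reaction started with 40 uM arachidonic acid, 30 min at room temperature. Hydroperoxide measured by Fe-xylenol orange, 573/405 nm absorbance ratio.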
# Sfp PPTase inh: blocks B. subtilis Sfp PPTase activity | Biochemical Sfp PPTase activity, qHTS | Potency, µM, inactives show largest response in the series, negative = inhibition, usual class: inhibitors | 310,000 tested, 3.5% active | AID 1490;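 note: the enzyme is Sfp with the accession as filed and its product quenches rhodamine fluorescence; 0% = enzyme reaction without inhibitor and -100% = no enzyme wells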
#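 Buffer: 50 mM Hepes-Na pH 7.6, 10 mM MgCl2, 0.01% Nonidet P-40, 0.01% BSA. Enzyme 15 nM, pre-exposed to compound 15 min; substrates then added and fluorescence change tracked over 30 min.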
# VDR inhibitor: inhibitors of human vitamin D receptor | VDR-SRC2-3 peptide fluorescence polarization, 2 h | Potency, µM, inactives show max response, negative = inhibition, most hits filed as inhibitors | 400,000 tested, 0.93% active; note: % is set by controls: 0 for no effect and ±100 for the full control effect
#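 Two reagent solutions held at 4 deg C in the dark were dispensed, compounds pinned at 23 nl, and the mixture incubated 2 h at room temperature. Read-out: fluorescence polarization of VDR–SRC2-3 peptide binding.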
# GRP78 ERSR act: inducers of ER stress response in human glioma cells; U87-MG GRP78 promoter luciferase reporter, 16 h; Potency, µM, inactives show at the highest dose activation, actives largely listed as activators; 420,000 tested, 0.02% active; AID 602332; note: series mostly up to about 76 µM; % of control where 0% means no effect; nearly all actives have a fitted effect of over 35% in size
#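 ERSR induction read as luciferase luminescence (Bright-Glo, 10 min at room temperature) in stably transfected human U87-MG glioma cells exposed to compounds for 16 h, using GRP78 as sensor.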
# Starred values were filed as active, the others as inactive; ? = inconclusive; nt = no result shown; ! = a repeat was not active; [ ] = dose if it differs, or a comment. Calls come from the whole dose curve; as a rule, active = well fitted curve in the direction sought with a large enough effect; inconclusive = small, poorly fitted or top-dose-only effect, or another doubt; inactive = no such curve, though single readings can be large; an effect the other way counts as inactive or inconclusive. Potency is the fitted concentration of half-maximal effect.
SMILES,G9a inh,12-LOX inh,Sfp PPTase inh,VDR inhibitor,GRP78 ERSR act
Cc1cc(C)c(NC(=O)Cn2cc(S(=O)(=O)Cc3ccccc3F)c3ccccc32)c(C)c1,3%[59 µM],?,nt,-10%,-5%
O=C(Nc1ccc2c(c1)nc1n2CCSC1)c1ccccc1,?,-15%,4%,-4%,-10%
CCCCNC(=O)CN1CCN(c2ncc(NC(=O)c3ccc(Cl)cc3)cc2C(=O)O)CC1,?,35µM*,nt,4%,nt
CC[n+]1c(/C=C/C=C2/N(C)c3ccccc3C2(C)C)sc2ccccc21,8.9µM*,nt,nt,35µM*,-15%
CN=c1scc(-c2[nH]c(C)c(C(=O)OC)c2C)n1C,nt,7%,nt,nt,nt
CN(C)C1C(=O)C(C(N)=O)C(=O)C2(O)C(=O)C3C(=O)c4c(O)ccc(Cl)c4C(O)C3CC12 (configuration not stated),16µM*,nt,-9%,1%,-7%
COc1ccc(NC(=O)c2cc([N+](=O)[O-])ccc2NC(=O)CNCc2ccccn2)c(OC)c1,28µM*,5%,45µM*,32µM*,-2%
CC(C)CN1C(=O)COC[C@@H]1[C@H](O)c1ccc(NC(=O)c2cccnc2)cc1,nt,9%[176 µM],nt,nt,nt
Cc1ncc(CO)c2c1Oc1nc(-c3ccccc3)nc(SCC(=O)N3CCOCC3)c1C2,32µM*,-23%,29%,-17%,-2%
Cc1cc(C(=O)O)ccc1NCc1cccnc1,nt,0%,-1%,14%,-5%
COC(=O)c1ccc(Cl)cc1NC(=O)N1CC(C)Oc2ccc(C)cc21 (configuration not stated),nt,-6%,nt,nt,nt
CCOC(=O)c1ccc(NC(=S)NCCc2ccccc2)cc1,33%,?,7%,-8%,-4%
COc1ccc(C2c3[nH]c4ccccc4c3CCN2CCCn2cccn2)c(C)c1C (configuration not stated),40µM*,15%,-12%,-2%,-5%
CC(=O)NC1C(=O)N(CCN2CCOCC2)c2ccc(F)cc21 (configuration not stated),32µM*,40µM*,71µM*,?,-5%
O=C(O)CCCCCNc1ccc2nsnc2c1[N+](=O)[O-],61%[59 µM],-16%,89µM*,10%,-3%
O=C(N/N=C/c1ccc(-c2ccc([N+](=O)[O-])cc2)o1)c1cccnc1,?,-12%,-2%,-12%,0%
CCCCCC(=O)N/N=C/c1cc(Br)c(O)c(OC)c1,50µM*,11%,-13%,-9%,-1%
C=CCc1cc(C)ccc1OCCOCCn1ccnc1,10µM*,-18%,-18%,-2%,-5%
CCCC(C(=O)NC1CCCCC1)(c1ccccc1)c1ccccc1,nt,7%,nt,nt,nt
Cc1cc(OCC(=O)N2CCN(c3cccc(Cl)c3)CC2)c2c(C)c(C)c(=O)oc2c1,4%,17%,40µM*,-16%,-1%
CCOC(=O)c1ccc(Nc2c(-c3ccc(N(C)C)cc3)nc3nc[nH]n23)cc1,16µM*,-11%,nt,-6%,1%
CN(C)C1(CNC(=O)Cc2n[nH]c(=O)c3ccccc23)CCCCC1,nt,-14%,nt,nt,nt
O=C(OCc1ccccc1F)c1cccc(S(=O)(=O)N2CCCCC2)c1,nt,4%,nt,nt,nt
Cc1cnc(NC(=O)C2COc3ccccc3O2)s1 (configuration not stated),35µM*,?,5%,8%,-7%
Cc1c(Cc2c(C)n(C)n(-c3ccccc3)c2=O)c(=O)n(-c2ccccc2)n1C,-5%,17%,-5%,-14%,1%
SMILES,G9a inh,12-LOX inh,Sfp PPTase inh,VDR inhibitor,GRP78 ERSR act
S=C(Nc1ccc(Nc2ccccc2)cc1)Nc1ccccn1,10µM*,5.6µM*,12%,-1%,-1%
CC(=O)Nc1ccc(NC(=O)c2ccco2)cc1,18%[2.33 µM],8%,17%,10%,9%
O=C(NNC(=O)C12CC3CC(CC(C3)C1)C2)c1cccc(O)c1,19%,-1%,13%,4%,6%
N#CCCN(C(=S)NC(=O)c1ccco1)c1ccccc1F,25µM*,-20%,22µM*,-10%,1%
COC(=O)[C@]12CCCCC=C1N(CCC1=CCCCC1)C(=O)[C@H](CC(=O)NCc1ccc(C)o1)C2,nt,-67%,nt,nt,nt
CC(=O)N1N=C(c2ccco2)CC1c1ccc2nccnc2c1 (configuration not stated),nt,-6%,nt,nt,nt
CCOc1ccc(S(=O)(=O)n2nc(C)c(S(=O)(=O)N3CCOCC3)c2C)cc1,50µM*,-1%,-1%,-6%,2%
CC(c1ccccc1)C1C(C#N)=C(N)SC(N)=C1C#N (configuration not stated),16µM*,?,22µM*,-19%,-7%
O=C(COC(=O)CSc1ccc([N+](=O)[O-])cc1)NCCc1ccccc1,-10%[0.501 µM],?,nt,-19%,-4%
Cc1cc(C)c2c(=O)cc(C(=O)N(Cc3cccs3)C3CCS(=O)(=O)C3)oc2c1 (configuration not stated),nt,5%,nt,nt,nt
Cc1ccc(NC(=O)CNCC2CCCCC2)cc1S(=O)(=O)N(C)C,?,-11%,-29%,-20%,0%
Cc1ccc(C(=O)C2=C(O)C(=O)N(c3ncccn3)C2c2ccccc2F)o1 (configuration not stated),?,?,?,-26%,-4%
CC1CCC(C(C)C)C(OC(=O)COC(=O)c2cc(O)ccc2N)C1 (configuration not stated),10µM*,?,-3%,-25%,-12%
CC(C)=CC(=O)NC(c1cccs1)C(C)C (configuration not stated),nt,26%,nt,nt,nt
CN(C)CCCOc1ccc2c(c1)Sc1ccccc1CC2=O,-27%[59 µM],-8%,22µM*,-2%,-3%
CC1=C[C@@H](CNS(C)(=O)=O)[C@H](C(C)C)C[C@H]1Cc1nc2ccccc2n1C,nt,2%[176 µM],nt,nt,nt
Cc1ncc(CO)c2c1Oc1nc(-c3ccccc3)nc(SCC(=O)N3CCCCC3)c1C2,40µM*,?,-15%,-26%,-8%
CC(=O)N1CCc2cc(NC(=O)CCc3ncc(-c4ccccc4F)o3)ccc21,nt,8%,nt,nt,nt
CCCCn1c(N)c(Br)c(=O)[nH]c1=O,-1%[12.7 µM],-1%,16%,-13%,-6%
O=C(c1ccccc1)c1ccc(OCC(O)CNCc2ccc(F)cc2)cc1 (configuration not stated),5µM*,?,-13%,-4%,-11%
Cc1cccc(NC(=O)c2ccc(N(C)C)cc2)c1C,nt,51%,nt,nt,nt
Cc1ccc(OCC(=O)N/N=C\c2ccc(-c3cccc(C(=O)O)c3)o2)c(C)c1,35µM*,9%,?,-23%,0%

# Screening results as filed in PubChem BioAssay.
